{"source": "the supplement of paper PMC12808144"}
{"test_system": "Mel-DCC-11-R", "assay": "cell viability relative to DMSO control (fraction of DMSO control); higher = less cytotoxic, active = 0.8 or less", "conditions": "1 µM; 120 h; vemurafenib co-treatment 8 µM", "procedure,_shortened": "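Cells in 40 µl per well went into 384-well plates pre-spotted acoustically with a TargetMol library of 315 approved anti-cancer drugs, each at 1 µM in duplicate, for 120 h. Seeding was 2500/well for NHEM-hTERT immortalized melanocytes and 1500/well for patient-derived Mel-DCC-11 and its resistant subline Mel-DCC-11-R, which was run alone and with 8 µM of its selecting drug. Luminescence was read with ATPlite 1step. Viability was normalised to vehicle-treated controls and averaged over duplicates.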"}
{"smiles": "N.N.O=C([O-])C1(C(=O)[O-])CCC1.[Pt+2]", "note": "[Carboplatin]", "cell viability": "1.23 (inactive)"}
{"smiles": "S=P(N1CC1)(N1CC1)N1CC1", "note": "[Triethylenethiophosphoramide]", "cell viability": "0.932 (inactive)"}
{"smiles": "CC1(C)CCC(C)(C)c2cc(NC(=O)c3ccc(C(=O)O)cc3)ccc21", "note": "[Tamibarotene]", "cell viability": "1.21 (inactive)"}
{"smiles": "CC[C@@H](CO)NCCN[C@@H](CC)CO.Cl.Cl", "note": "[Ethambutol dihydrochloride]", "cell viability": "1.08 (inactive)"}
{"smiles": "CO[C@H]1C[C@@H]2CC[C@@H](C)[C@@](O)(O2)C(=O)C(=O)N2CCCC[C@H]2C(=O)O[C@H]([C@H](C)C[C@@H]2CC[C@@H](OC(=O)C(C)(CO)CO)[C@H](OC)C2)CC(=O)[C@H](C)/C=C(\\C)[C@@H](O)[C@@H](OC)C(=O)[C@H](C)C[C@H](C)/C=C/C=C/C=C/1C", "note": "[Temsirolimus]", "cell viability": "0.786 (active)"}
{"smiles": "O=C(CCCCCCC(=O)Nc1ccccc1)NO", "note": "[Vorinostat]", "cell viability": "1.04 (inactive)"}
{"smiles": "O=c1[nH]c(=O)n(C2CCCO2)cc1F", "note": "(stereo not given) [Tegafur]", "cell viability": "0.865 (inactive)"}
{"smiles": "CCCCc1nc2cc(/C=C/C(=O)NO)ccc2n1CCN(CC)CC", "note": "[Pracinostat]", "cell viability": "0.453 (active)"}
{"smiles": "C#CCC(Cc1cnc2nc(N)nc(N)c2n1)c1ccc(C(=O)N[C@@H](CCC(=O)O)C(=O)O)cc1", "note": "(stereo not given in full) [Pralatrexate]", "cell viability": "1.09 (inactive)"}
{"smiles": "CCCCCOC(=O)Nc1nc(=O)n([C@@H]2O[C@H](C)[C@@H](O)[C@H]2O)cc1F", "note": "[Capecitabine]", "cell viability": "1.11 (inactive)"}
